Source: doi:10.1101/2024.03.05.583629

biological target: pT7_6His-AlfaTag-ZIF268 (human, UniProt P18146 335-423); assay: PADIT-seq; conditions: dsDNA, one strand shown

Sequence | binding signal [log2FC]
CTCGAGGATATCAAGATCTGGCCTCGGCATATGGGCGGGAACCTCTAGCTAGCCGACTCACTATAGGGATAATCGCCCTGAGCAAAGACC | 0.0376 ± 0.0849
CTCGAGGATATCAAGATCTGGCCTCGGCCGTTGGGCGGGAACCTCTAGCTAGCCGACTCACTATAGGGATAATCGCCCTGAGCAAAGACC | 0.0419 ± 0.0862
CTCGAGGATATCAAGATCTGGCCTCGGCCATTGGGCGGGAACCTCTAGCTAGCCGACTCACTATAGGGATAATCGCCCTGAGCAAAGACC | 0.139 ± 0.0899
CTCGAGGATATCAAGATCTGGCCTCGGCATTTTACAGGGAACCTCTAGCTAGCCGACTCACTATAGGGATAATCGCCCTGAGCAAAGACC | 0.116 ± 0.0849
CTCGAGGATATCAAGATCTGGCCTCGGCTTTTTACCTGGAACCTCTAGCTAGCCGACTCACTATAGGGATAATCGCCCTGAGCAAAGACC | 0.019 ± 0.125
CTCGAGGATATCAAGATCTGGCCTCGGCATTTTAAGAGGAACCTCTAGCTAGCCGACTCACTATAGGGATAATCGCCCTGAGCAAAGACC | 0.0486 ± 0.104
CTCGAGGATATCAAGATCTGGCCTCGGCTACATAAAAGGAACCTCTAGCTAGCCGACTCACTATAGGGATAATCGCCCTGAGCAAAGACC | 0.0761 ± 0.103
CTCGAGGATATCAAGATCTGGCCTCGGCGTTTTAGCCGGAACCTCTAGCTAGCCGACTCACTATAGGGATAATCGCCCTGAGCAAAGACC | 0.0458 ± 0.125
CTCGAGGATATCAAGATCTGGCCTCGGCAGAATAAAAGGAACCTCTAGCTAGCCGACTCACTATAGGGATAATCGCCCTGAGCAAAGACC | 0.0567 ± 0.0846
CTCGAGGATATCAAGATCTGGCCTCGGCAGTTGGGCGGGAACCTCTAGCTAGCCGACTCACTATAGGGATAATCGCCCTGAGCAAAGACC | 0.102 ± 0.086
CTCGAGGATATCAAGATCTGGCCTCGGCCTTTTAGTGGGAACCTCTAGCTAGCCGACTCACTATAGGGATAATCGCCCTGAGCAAAGACC | 0.00894 ± 0.0794
CTCGAGGATATCAAGATCTGGCCTCGGCATATTAAAAGGAACCTCTAGCTAGCCGACTCACTATAGGGATAATCGCCCTGAGCAAAGACC | 0.0247 ± 0.0768
